# High-throughput results as filed in PubChem BioAssay.
# NCOA1 inh: inhibits human SRC1 coactivator; 360,000 tested, 0.12% active; HEK293 GAL4-SRC1 luciferase reporter, luminescence; inhibition, % at 3.6 µM;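 active = inhibition above the campaign mean plus 3 SD, with each screening campaign given its own cutoff, cut at about 60% in these data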;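 also: 0% = DMSO treated cells and 100% = gossypol at 36 µM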
# Target sequence (Q15788 whole entry, looked up, the tested form may be a part): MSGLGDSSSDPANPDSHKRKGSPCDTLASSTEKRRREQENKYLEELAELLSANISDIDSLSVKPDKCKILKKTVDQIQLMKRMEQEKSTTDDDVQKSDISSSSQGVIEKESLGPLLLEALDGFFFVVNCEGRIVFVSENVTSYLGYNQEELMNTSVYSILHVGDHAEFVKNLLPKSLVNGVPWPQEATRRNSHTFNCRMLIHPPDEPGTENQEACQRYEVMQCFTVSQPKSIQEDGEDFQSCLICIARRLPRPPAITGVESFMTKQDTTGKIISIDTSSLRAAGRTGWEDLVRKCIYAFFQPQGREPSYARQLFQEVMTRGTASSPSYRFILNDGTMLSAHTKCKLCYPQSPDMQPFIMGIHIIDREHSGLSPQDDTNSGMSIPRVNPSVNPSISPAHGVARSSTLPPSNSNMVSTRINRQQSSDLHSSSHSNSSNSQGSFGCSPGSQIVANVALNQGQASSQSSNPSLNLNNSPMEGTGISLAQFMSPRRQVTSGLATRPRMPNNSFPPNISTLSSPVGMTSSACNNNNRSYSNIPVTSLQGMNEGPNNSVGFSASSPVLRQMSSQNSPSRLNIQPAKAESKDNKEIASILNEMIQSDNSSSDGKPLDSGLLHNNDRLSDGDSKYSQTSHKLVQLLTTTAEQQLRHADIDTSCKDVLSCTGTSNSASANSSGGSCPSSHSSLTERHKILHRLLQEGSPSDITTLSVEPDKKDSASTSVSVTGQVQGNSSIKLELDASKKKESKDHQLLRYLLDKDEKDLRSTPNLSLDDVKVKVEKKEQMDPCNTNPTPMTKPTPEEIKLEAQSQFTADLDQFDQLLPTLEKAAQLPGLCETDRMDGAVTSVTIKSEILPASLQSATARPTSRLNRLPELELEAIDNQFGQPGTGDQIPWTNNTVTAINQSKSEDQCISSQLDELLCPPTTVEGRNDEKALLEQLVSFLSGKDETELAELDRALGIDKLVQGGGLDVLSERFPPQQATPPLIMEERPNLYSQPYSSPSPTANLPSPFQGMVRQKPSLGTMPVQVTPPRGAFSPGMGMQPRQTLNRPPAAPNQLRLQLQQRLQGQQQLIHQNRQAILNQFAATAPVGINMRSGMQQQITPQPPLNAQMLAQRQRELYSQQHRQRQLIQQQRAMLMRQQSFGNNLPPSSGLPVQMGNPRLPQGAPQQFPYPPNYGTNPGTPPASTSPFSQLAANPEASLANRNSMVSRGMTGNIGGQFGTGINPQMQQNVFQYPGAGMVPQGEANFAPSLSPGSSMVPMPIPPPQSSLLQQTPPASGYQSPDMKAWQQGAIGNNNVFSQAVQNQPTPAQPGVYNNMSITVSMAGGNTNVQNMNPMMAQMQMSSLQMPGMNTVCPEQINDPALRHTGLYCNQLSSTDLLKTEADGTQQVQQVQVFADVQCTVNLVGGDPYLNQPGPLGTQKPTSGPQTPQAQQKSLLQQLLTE
# COUP-TFII inh: inhibitors of human COUP-TFII (NR2F2) | HEK293T NGFI-A luciferase reporter, luminescence | 370,000 tested, 0.7% active | inhibition, % at 8.6 µM | P24468;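 active = inhibition above a per-plate cutoff, mean inhibition of test wells between control levels plus 3 SD, cut at about 38% in these data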;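 also: cells cotransfected with COUP-TFII expression vector driving the NGFI-A reporter; 0% = median of COUP-TF2 test wells and 100% = reporter-only cells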
# NR5A2 inv ag: suppresses constitutive activity of human LRH-1. O00482. HEK293T StAR-luciferase reporter, LRH-1 transfected, 24 h. inhibition, % at 3.6 µM. 360,000 tested, 0.13% active;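 active = inhibition above the mean inhibition of all tested compounds plus 3 SD, cut at about 73% in these data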;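 also: 0% = DMSO wells and 100% = reporter-only cells lacking LRH-1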
# NCOA3 inh: inhibits human SRC3 coactivator | HEK293 GAL4-SRC3 luciferase reporter, luminescence | inhibition, % at 3.6 µM | 360,000 tested, 0.17% active | AID 588352;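 active = inhibition above a per-campaign cutoff, the mean of all compounds plus 3 SD, cut at about 60% in these data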;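 also: 0% = DMSO-treated cells and 100% = gossypol-treated cells at 36 µM; higher means less SRC3-driven luciferase light from the GAL4 reporter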
# Gli-Sufu block: blocks Gli-Sufu signaling in a luciferase reporter. Sufu-KO-LIGHT fibroblasts, Gli luciferase reporter luminescence. inhibition, % at 5 µM. 340,000 tested, 0.74% active;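 active = inhibition above about 55%, limit read from the data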;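 also: 0% = DMSO-treated cells and 100% = wells with medium but no cells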
# SRC2 inh: human SRC2 (NCOA2) inhibition. inhibition, % at 9 µM. HEK293 GAL4-SRC2 luciferase reporter, luminescence. Q15596. 370,000 tested, 0.17% active;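 active = inhibition above the mean inhibition of all tested compounds plus 3 SD, set per campaign, cut at about 52% in these data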;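 also: 0% = DMSO treated cells and 100% = cells given Gossypol at 36 µM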
# Gli-Sufu confirm: confirmation of Gli-SUFU pathway antagonists; shares compounds with Gli-Sufu block; Sufu-KO-LIGHT cells, Gli luciferase reporter, luminescence; inhibition, % at 5 µM; 2,500 tested, 40% active; AID 602428;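 active = mean inhibition at 5 µM reaching about 45%, limit read from the data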;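 also: plate controls were DMSO-treated cells for no effect and wells lacking cells for full effect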
# Gli cytotox: cytotoxic in Gli-SUFU antagonist counter-screen; cytotoxicity, % at 5 µM; shares compounds with Gli-Sufu block; AID 651994; 2,500 tested, 32% active; Sufu-KO-LIGHT cells cytotoxicity, ATP luminescence;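 active = mean cytotoxicity at 5 µM above about 25%, limit read from the data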;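 also: cells exposed to compound overnight for roughly 16 to 18 hours; plate controls were DMSO wells with cells for no effect and medium without cells for full effect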
# Wnt3a cs: counter-screen for Gli-SUFU antagonists: Wnt3a reporter inhibition; shares compounds with Gli-Sufu block; Wnt-LIGHT cells, Wnt3a-driven luciferase reporter, luminescence; inhibition, % at 6.25 µM; 2,500 tested, 20% active; AID 651995;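 active = mean inhibition above about 25%, limit read from the data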
# * marks the source's active call; other numbers are inactive results; x = no result shown. This is a sample that favours compounds with a hit; in the whole collection about 1.3% have one here.
SMILES,NCOA1 inh,COUP-TFII inh,NR5A2 inv ag,NCOA3 inh,Gli-Sufu block,SRC2 inh,Gli-Sufu confirm,Gli cytotox,Wnt3a cs
COc1cccc(OC(C)CCN2CCC(C(O)(c3ccccc3)c3ccccc3)CC2)c1 (centres undefined),x,1.7,x,x,x,17.3,x,x,x
Cc1cc(-c2nnc(SCC(=O)Nc3ccccc3C(F)(F)F)o2)c(C)n1-c1ccccc1,35.1,19.2,47.7,55.8,57.0*,-5.7,66.9*,13.3,64.5*
O=C(Cn1nnc(-c2ccccc2)n1)N/N=C/c1cccc([N+](=O)[O-])c1,-5.0,1.2,-1.5,-7.9,50.4,5.2,20.9,0.4,-3.8
Cc1ccc(-c2c[n+](Cc3ccc(Cl)c(Cl)c3)c3n2CCC3)cc1,22.9,19.4,28.2,54.0,84.6*,18.3,79.7*,26.4*,-13.6
C#CCNC(=O)C[C@@H]1C[C@@](CCC(=O)OCC)(C(=O)OCC)C2=CCCCN2C1=O,x,5.3,x,x,x,14.6,x,x,x
Cc1cc(N2CCCCCC2)nc(-c2ccccc2O)n1,6.2,0.5,12.8,-2.5,84.8*,9.8,20.3,15.2,-16.2
Cc1nnc(N/N=C/c2cc([N+](=O)[O-])c(N3CCC(C)CC3)cc2N2CCC(C)CC2)n1N,-7.4,4.4,20.9,6.5,85.0*,10.6,87.5*,36.4*,-22.3
O=C(c1ccc(F)cc1)C1CCN(C(=S)NCC2CCCO2)CC1 (centres undefined),-3.4,-5.0,-2.9,26.7,62.6*,32.9,13.0,9.9,9.8
CN(CC(=O)Nc1ccccc1Cl)C(=O)CN1C(=O)C2CC=CCC2C1=O (centres undefined),6.5,-5.6,1.1,2.1,54.9,-0.4,5.1,-1.4,10.2
Cc1ccc(S(=O)(=O)NCCC(=O)N2CCCCCCC2)cc1,4.1,10.8,0.0,7.6,95.5*,-6.8,12.5,1.2,-10.9
CC(C)CC(=O)NC(NCC1CCCO1)C(Cl)(Cl)Cl (centres undefined),2.3,1.4,-14.2,-11.3,88.3*,7.2,8.2,9.2,-10.5
CCN(CC(=O)Nc1c(F)cccc1F)C(=O)c1cc(S(=O)(=O)N(CC)CC)ccc1N1CCCCC1,9.6,19.0,10.3,2.1,52.2,-9.9,42.3,6.5,18.9
CC(C)N1CCC(N2CCN(CCCc3ccccc3)CC2CCO)CC1 (centres undefined),-20.1,-1.7,3.9,10.5,60.2*,1.1,13.3,27.4*,-6.1
COc1ccc(NS(=O)(=O)c2cccc(NC(=O)c3ccc(S(=O)(=O)N4CCCCCC4)cc3)c2)cc1,20.1,x,44.3,20.8,60.8*,x,63.3*,17.2,28.3*
CCNc1nc(N)c([N+](=O)[O-])c(Nc2cccc(Cl)c2)n1,x,-64.5,x,x,x,x,x,x,x
O=S(=O)(c1ccccc1C(F)(F)F)N1CCN(c2ncnc3sccc23)CC1,11.4,15.4,-21.4,0.2,8.8,25.2,x,x,x
Cc1ccc(CNc2nc(-c3cccs3)nc3ccccc23)cc1,24.8,13.1,11.2,17.7,50.3,-6.0,16.7,10.2,-37.4
CN1/C(=C\C(=O)COC(=O)CNC(=O)c2ccc3ccccc3c2)C(C)(C)c2ccccc21,2.5,12.3,-3.3,0.3,51.4,17.3,46.5*,14.4,8.3
COc1cc(NC(=O)c2ccccc2)c(C)cc1NC(=O)CSc1nnc(-c2ccco2)n1Cc1ccco1,x,19.8,x,x,x,-0.4,x,x,x
C[C@@H]1[C@@H](O)C[C@@]2(CC(=O)c3ccccc3O2)O[C@H]1c1ccccc1,x,6.0,x,x,x,-18.9,x,x,x
C=CCn1c(O)c(N=NC(=S)Nc2cccc(C)c2)c2ccccc21,-4.7,-3.1,10.5,25.5,53.5,21.1,57.1*,26.0*,-22.0
O=C(CSc1nnc(-c2ccccc2)n1Cc1ccco1)Nc1ccc(Oc2ccccc2)cc1,x,15.5,x,x,x,-10.0,x,x,x
COc1ccc(C(=O)Nc2ccc3c(c2)C(=O)c2ccccc2C3=O)cc1OC,-5.5,-3.3,-34.4,-4.2,-31.8,-33.6,x,x,x
